The record followed here is ChEMBL document CHEMBL1961873, “Compounds: GSK PKIS; Assays: Nanosyn kinase panel” (2012).

Assay [1] concerns the target Ribosomal protein S6 kinase alpha-6 (Homo sapiens) (UniProt Q9UK32). Conditions: at 1 µM.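 Note: each value is a mean inhibition of RSK4 from a GSK PKIS panel screen.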
Assay [2] addresses T1, Serine/threonine-protein kinase Sgk1 (Homo sapiens) (UniProt O00141).
T1 sequence (whole entry): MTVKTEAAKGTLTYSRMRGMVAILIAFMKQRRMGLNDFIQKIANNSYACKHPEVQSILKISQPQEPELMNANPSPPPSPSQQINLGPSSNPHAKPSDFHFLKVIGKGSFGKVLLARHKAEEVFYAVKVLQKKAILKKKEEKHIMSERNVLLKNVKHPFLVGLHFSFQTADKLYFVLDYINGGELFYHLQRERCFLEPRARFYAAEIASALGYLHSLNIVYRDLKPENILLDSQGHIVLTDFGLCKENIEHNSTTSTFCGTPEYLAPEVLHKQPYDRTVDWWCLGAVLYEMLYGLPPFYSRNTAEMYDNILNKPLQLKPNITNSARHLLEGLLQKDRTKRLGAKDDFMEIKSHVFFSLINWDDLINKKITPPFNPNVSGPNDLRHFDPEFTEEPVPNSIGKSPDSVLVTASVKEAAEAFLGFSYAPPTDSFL
Conditions: at 0.1 µM.

Assay [3] addresses T1, Serine/threonine-protein kinase Sgk1 (Homo sapiens). Conditions: at 1 µM.
Assay [4] has as its target T2, Serine/threonine-protein kinase Sgk2 (Homo sapiens) (UniProt Q9HBY8).
T2 sequence (whole entry): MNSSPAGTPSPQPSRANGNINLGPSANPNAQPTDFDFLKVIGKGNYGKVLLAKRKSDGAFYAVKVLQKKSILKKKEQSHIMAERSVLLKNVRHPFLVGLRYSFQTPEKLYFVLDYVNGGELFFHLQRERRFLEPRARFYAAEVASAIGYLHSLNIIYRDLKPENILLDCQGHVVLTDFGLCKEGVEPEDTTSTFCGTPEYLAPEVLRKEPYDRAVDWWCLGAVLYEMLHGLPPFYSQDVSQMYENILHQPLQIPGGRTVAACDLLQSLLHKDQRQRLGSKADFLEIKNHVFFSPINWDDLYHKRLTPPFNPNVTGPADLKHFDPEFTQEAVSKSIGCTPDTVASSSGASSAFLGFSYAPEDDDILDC
Conditions: at 0.1 µM.

Assay [5] deals with T2, Serine/threonine-protein kinase Sgk2 (Homo sapiens). Conditions: at 1 µM.
Assay [6] deals with T3, Serine/threonine-protein kinase Sgk3 (Homo sapiens) (UniProt Q96BR1).
T3 sequence (whole entry): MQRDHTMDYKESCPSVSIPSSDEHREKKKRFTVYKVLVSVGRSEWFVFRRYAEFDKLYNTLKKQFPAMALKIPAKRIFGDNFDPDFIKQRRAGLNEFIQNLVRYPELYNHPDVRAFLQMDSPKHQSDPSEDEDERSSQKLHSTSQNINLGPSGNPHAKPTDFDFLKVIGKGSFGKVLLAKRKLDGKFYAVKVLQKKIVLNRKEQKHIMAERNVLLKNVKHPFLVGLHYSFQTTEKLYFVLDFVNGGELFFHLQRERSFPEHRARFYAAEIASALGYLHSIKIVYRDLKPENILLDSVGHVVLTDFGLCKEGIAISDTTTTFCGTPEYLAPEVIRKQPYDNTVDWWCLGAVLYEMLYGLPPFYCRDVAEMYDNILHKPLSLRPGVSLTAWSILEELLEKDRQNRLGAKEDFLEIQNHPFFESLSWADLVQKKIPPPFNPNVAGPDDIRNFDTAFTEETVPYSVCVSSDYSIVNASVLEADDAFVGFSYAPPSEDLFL
Conditions: at 0.1 µM.

For assay [7], the target named is T3, Serine/threonine-protein kinase Sgk3 (Homo sapiens). Conditions: at 1 µM.
In assay [8] the target is 5'-AMP-activated protein kinase catalytic subunit alpha-1 (Homo sapiens) (UniProt Q13131). Conditions: at 0.1 µM.
5'-AMP-activated protein kinase catalytic subunit alpha-1 (Homo sapiens), sequence (Q13131 whole entry, looked up): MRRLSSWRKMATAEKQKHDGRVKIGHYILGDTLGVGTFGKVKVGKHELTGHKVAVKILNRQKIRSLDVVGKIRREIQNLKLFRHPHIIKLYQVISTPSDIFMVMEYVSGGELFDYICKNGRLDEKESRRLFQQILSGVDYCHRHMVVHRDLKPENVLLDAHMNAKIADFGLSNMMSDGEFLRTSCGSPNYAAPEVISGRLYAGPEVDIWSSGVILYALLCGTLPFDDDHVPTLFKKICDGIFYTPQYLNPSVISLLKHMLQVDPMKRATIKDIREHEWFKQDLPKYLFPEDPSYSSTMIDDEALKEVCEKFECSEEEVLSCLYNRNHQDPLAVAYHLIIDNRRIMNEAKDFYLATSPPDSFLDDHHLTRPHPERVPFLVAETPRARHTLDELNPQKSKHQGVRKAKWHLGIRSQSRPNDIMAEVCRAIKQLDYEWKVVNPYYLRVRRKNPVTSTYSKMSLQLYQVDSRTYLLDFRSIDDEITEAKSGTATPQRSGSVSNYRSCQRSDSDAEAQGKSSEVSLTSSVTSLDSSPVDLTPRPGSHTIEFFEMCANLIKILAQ
For assay [9] the target is unchanged. Conditions: at 1 µM.
Assay [10] addresses 5'-AMP-activated protein kinase catalytic subunit alpha-2 (Homo sapiens) (UniProt P54646). Conditions: at 0.1 µM.

Ribosomal protein S6 kinase alpha-6 (Homo sapiens), sequence (Q9UK32 whole entry): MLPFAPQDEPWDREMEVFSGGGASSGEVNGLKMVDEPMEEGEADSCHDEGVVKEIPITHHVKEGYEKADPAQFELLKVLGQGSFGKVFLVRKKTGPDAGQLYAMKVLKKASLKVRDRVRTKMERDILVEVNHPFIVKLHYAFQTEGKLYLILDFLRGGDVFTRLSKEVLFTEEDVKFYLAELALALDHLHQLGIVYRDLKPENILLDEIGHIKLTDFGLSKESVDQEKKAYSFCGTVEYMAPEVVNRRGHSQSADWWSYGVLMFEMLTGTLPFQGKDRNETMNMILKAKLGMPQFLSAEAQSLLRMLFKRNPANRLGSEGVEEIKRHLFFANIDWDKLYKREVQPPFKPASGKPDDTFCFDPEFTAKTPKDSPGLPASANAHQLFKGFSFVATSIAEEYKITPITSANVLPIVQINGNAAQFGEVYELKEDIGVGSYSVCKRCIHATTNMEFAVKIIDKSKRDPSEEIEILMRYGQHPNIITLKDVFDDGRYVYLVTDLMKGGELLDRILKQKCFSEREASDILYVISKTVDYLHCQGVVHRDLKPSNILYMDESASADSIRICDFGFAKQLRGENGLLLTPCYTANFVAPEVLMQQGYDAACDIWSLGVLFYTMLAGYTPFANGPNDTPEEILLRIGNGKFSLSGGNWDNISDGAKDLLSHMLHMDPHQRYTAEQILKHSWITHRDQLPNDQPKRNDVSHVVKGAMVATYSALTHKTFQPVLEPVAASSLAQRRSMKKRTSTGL
5'-AMP-activated protein kinase catalytic subunit alpha-2 (Homo sapiens), sequence (P54646 whole entry, looked up): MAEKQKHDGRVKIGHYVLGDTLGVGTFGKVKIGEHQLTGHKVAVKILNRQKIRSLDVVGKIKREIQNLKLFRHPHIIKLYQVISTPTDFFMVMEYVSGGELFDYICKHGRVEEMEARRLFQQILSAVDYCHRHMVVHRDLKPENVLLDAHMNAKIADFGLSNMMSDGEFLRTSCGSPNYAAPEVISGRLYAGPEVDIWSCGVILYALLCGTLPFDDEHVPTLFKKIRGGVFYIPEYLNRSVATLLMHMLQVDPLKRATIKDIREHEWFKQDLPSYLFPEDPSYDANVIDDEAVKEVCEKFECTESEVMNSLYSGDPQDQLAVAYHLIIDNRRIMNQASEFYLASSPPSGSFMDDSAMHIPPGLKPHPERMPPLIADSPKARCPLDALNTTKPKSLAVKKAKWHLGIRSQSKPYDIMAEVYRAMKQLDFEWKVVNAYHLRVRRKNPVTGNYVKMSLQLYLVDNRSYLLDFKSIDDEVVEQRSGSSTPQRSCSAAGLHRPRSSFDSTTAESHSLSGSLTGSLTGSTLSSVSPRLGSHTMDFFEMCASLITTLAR

For orientation: inhibition means the relative decrease from the control value, in per cent. As for `COC(=O)Nc1nc2ccc(S(=O)(=O)c3ccc(NC(=O)Nc4cc(C(F)(F)F)ccc4F)cc3)cc2[nH]1`, the inhibition worked out at 1.27% in assay [1]; 3.1% in assay [2]; 0.95% in [3]; 3.28% in [4]; 0.53% in assay [5]; 2.89% in [6]. Moreover, the inhibition in [7] is 1.57%; in [8], 1.79%; in assay [9] it was 1.58%; in [10], 2.21%.
For the compound `CC(=O)NCc1cccc(C#Cc2cncnc2Nc2ccc(OCc3cccc(F)c3)c(Cl)c2)c1`, the inhibition in assay [1] is 1.01%; in assay [2], 0.94%; in assay [3], 0.99%; in [4] it was 4.36%; in assay [5], -2.04%; in assay [6], -1.07%. Besides, the inhibition in [7] was 1.92%; in assay [8], 1.28%; in assay [9] it was 3.03%; in assay [10] it was 2.22%.
Turning to `COc1cc(/C=N/Nc2ncnc3[nH]ncc23)ccc1O`, the inhibition in assay [1] was 13.3%; in assay [2], 13%; in assay [3], 54.4%; in assay [4], 6.14%; in [5], 19.9%; in assay [6], 3.82%. Moreover, the inhibition worked out at 5.26% in assay [7], 5.24% in [8], 20.5% in [9] and 2.66% in assay [10].
For the compound `CC1=C(C(=O)Nc2cc(Cl)c3[nH]ncc3c2)C(c2ccc(C(F)(F)F)cc2)CC(=O)N1` (stereo not given), the inhibition in assay [1] amounted to 36.4%; in [2], 4.9%; in assay [3], 17.9%; in [4], 4.31%; in [5], 12.5%; in assay [6], 8.68%. Besides, the inhibition was determined as 34.4% in [7], 18.4% in [8], 62.2% in assay [9] and 5.35% in assay [10].
For `CN1CCC(n2cnc(-c3ccc(F)cc3)c2-c2ccnc(Nc3ccccc3)n2)CC1`, the inhibition in assay [1] turned out to be 2.69%; in assay [2], 2.19%; in assay [3] it was 5.36%; in assay [4], 3.28%; in assay [5], 5.4%; in assay [6], 2.89%. Moreover, the inhibition in assay [7] is 3.19%; in assay [8] it was 2.05%; in assay [9] it was 3.64%; in [10], -0.33%.
Consider `Fc1ccc(-c2nn3ccccc3c2-c2ccncc2)cc1`, for which the inhibition in assay [1] was 2.09%; in assay [2] it was 0.19%; in assay [3], 3.23%; in assay [4], 3.79%; in assay [5], 3.17%; in assay [6] it was 3.25%. In addition, the inhibition in [7] is 5.79%; in assay [8], 1.13%; in assay [9], -0.08%; in assay [10] it was 1.39%.
In the case of `COc1cccc(-c2c[nH]c3c(N/N=C/c4ccncc4)ncnc23)c1`, the inhibition came to 10.6% in assay [1]; 4.36% in assay [2]; 19.1% in [3]; 4.85% in assay [4]; 18.2% in [5]; 2.69% in assay [6]. Besides, the inhibition is 1.84% in [7], 1.39% in assay [8], 6.84% in assay [9] and 0.02% in assay [10].
Take `O=C(Nc1n[nH]c2cc(-c3ccc(F)cc3)ccc12)C1CC1`: the inhibition in assay [1] is 4.8%; in assay [2], 2.59%; in assay [3], 3.89%; in assay [4] it was 3.3%; in [5], 6.36%; in assay [6] it was 3.83%. Also, the inhibition came out at 8.97% in assay [7], 1.21% in [8], 4.56% in assay [9] and 3.71% in assay [10].
Take `COc1ccc(-c2nn3ncccc3c2-c2ccnc(Nc3ccc4c(c3)OCCO4)n2)cc1`: the inhibition was 2.56% in [1]; 1.1% in assay [2]; 1.98% in assay [3]; -0.02% in assay [4]; 0.9% in [5]; -1.8% in assay [6]. Moreover, the inhibition in [7] came to 0.46%; in assay [8], 1.06%; in assay [9], 1.64%; in assay [10], 0.54%.
Turning to `c1ccc(-c2nc3n(c2-c2ccc4c(c2)OCO4)CCC3)nc1`, the inhibition is 0.77% in [1]; 1.69% in assay [2]; 3.45% in [3]; 2.66% in [4]; 2.94% in assay [5]; 2.37% in assay [6]. The inhibition came to 3.36% in assay [7], 1.01% in assay [8], 2.34% in [9] and 3.38% in [10].
For the compound `CCN(CC)S(=O)(=O)c1ccc(OC)c(Nc2ncc(-c3ccccc3)o2)c1`, the inhibition in [1] was 2.89%; in [2], -0.03%; in [3], 3.29%; in assay [4] it was 0.96%; in [5] it was 1.93%; in [6], 4.69%. For the same compound, the inhibition in assay [7] is 0.56%; in assay [8] it was 1.56%; in assay [9], 3.48%; in [10], -5.76%.
For the compound `NS(=O)(=O)c1ccc(N/N=C2\C(=O)Nc3ccc4ncccc4c32)cc1`, the inhibition was 55.5% in assay [1]; 10.6% in assay [2]; 50% in assay [3]; -0.23% in assay [4]; 21.3% in [5]; 1.63% in assay [6]. The inhibition amounted to 10.2% in assay [7], 54.8% in [8], 82.7% in [9] and 28.9% in assay [10].
With `NC(=O)c1sc(-n2cnc3ccc(C(F)(F)F)cc32)cc1OCc1ccccc1Br`, the inhibition in assay [1] was 2.19%; in assay [2] it was 3.07%; in [3], 4.04%; in assay [4] it was -0.91%; in assay [5], 3.21%; in assay [6], 3.83%. The inhibition in [7] was 4.65%; in assay [8] it was 2.58%; in assay [9], 4.41%; in [10], 3.14%.
Take `CCN1CCC(CC(=O)Nc2n[nH]c3nnc(-c4cccc(F)c4F)cc23)CC1`: the inhibition in assay [1] was 1.38%; in [2], 0.53%; in assay [3] it was 0.29%; in assay [4], -3.94%; in [5], 1.93%; in assay [6] it was 0.82%. The inhibition in assay [7] worked out at 4.18%; in assay [8], 2.47%; in assay [9], 3.36%; in [10], 2.36%.
For `CS(=O)(=O)CCNCc1coc(-c2ccc3ncnc(Nc4ccc(OCc5ccccc5)cc4)c3c2)c1`, the inhibition was 2.32% in assay [1]; 2.57% in [2]; 2.35% in assay [3]; -0.69% in assay [4]; 1.93% in [5]; -0.71% in [6]. Also, the inhibition in assay [7] was 1.87%; in assay [8], 2.75%; in assay [9], 2.96%; in [10], 3.81%.
In the case of `CCn1c(-c2nonc2N)nc2cnc(Oc3cccc(NC(=O)c4ccc(N(C)C)cc4)c3)cc21`, the inhibition in assay [1] was determined as 15.2%; in [2], 9.87%; in assay [3], 49.7%; in assay [4], 16.3%; in assay [5], 61.9%; in [6], 43.8%. Also, the inhibition in assay [7] amounted to 83.5%; in [8] it was 1.59%; in assay [9], 2.17%; in assay [10], 2.3%.
Regarding `COc1ccc(CNC(=O)c2ccc(-c3cc(-c4nnc(C)o4)ccc3C)cc2)cc1`, the inhibition was 0.1% in assay [1]; 5.7% in [2]; 6.79% in assay [3]; 4.8% in [4]; 8.78% in [5]; 7.73% in assay [6]. For the same compound, the inhibition in assay [7] turned out to be 8.7%; in assay [8], 0.41%; in assay [9] it was 5.85%; in [10], 2.84%.
